Source: PubChem
The list is not random: actives were taken first. Their share in the collection is about 12%.
HP1b binding inh: HP1-beta chromodomain-methylated histone interaction inhibition | 0.56% of 390,000 active | AID 540317 | Potency, µM (highest dose often 114 µM), for inactives: at the top dose activity change, negative = inhibition, most hits filed as inhibitors | P83916 | AlphaScreen HP1-beta / biotin-H3K9me3 peptide binding; also: potency is read from the fitted curve at half-maximal effect; nearly all actives have a fitted effect of over 70% in size
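HP1-beta protein (50 nM final) preincubated 30 min at room temperature with biotinylated H3(1-18)K9me3 peptide (50 nM) in PBS pH 7.4, 0.01% Tween-20, then compound added for 30 min. AlphaScreen streptavidin donor/nickel chelate acceptor beads (10 ug/mL final), 30 min dark, luminescence read.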
PI5P4Ka inh: PI5P4K alpha (human) kinase inhibition | 1.2% of 330,000 active | max response, % | P48426 | PI5P4Kalpha enzyme, ADP-Glo luminescence, 60 min; active compounds read low | AID 652105; active = max response of -50% or lower; inconclusive = between -30% and -50%; inactive = -30% or higher; also: value at the top dose of about 77 µM; % is scaled to controls: 0 for no effect and ±100 for the full control effect
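ADP-Glo luminescence end-point after a 60 min room-temperature kinase reaction. PI5P4Kalpha and substrate in HEPES pH 7.4 buffer with EGTA, 0.1% CHAPS and 5% DMSO; ATP at 5 microM final.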
G9a block: G9a (human) methyltransferase inhibition; Q96KQ7; Potency, µM (highest dose often 102 µM), for the others: at the highest dose activity, negative = inhibition, usual class: inhibitors; G9a H3K9 monomethylation, AlphaScreen, 2 h; 8.8% of 350,000 active; also: potency is read from the fitted curve at half-maximal effect; % is scaled to controls: 0 for no effect and ±100 for the full control effect; nearly all actives have a fitted effect of over 75% in size
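Chemiluminescent proximity detection of H3K9 monomethylation, read after 10 min bead incubation in the dark. Reaction: 20 nM G9a, 500 nM biotin-H3K9 peptide, 20 uM SAM cofactor, 2 h, room temperature, following 15 min enzyme-compound preincubation.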
BAZ2B block: blocks human BAZ2B; Potency, µM (doses to about 114 µM), for the others: top-dose activity change, negative = inhibition, most hits filed as inhibitors; AlphaScreen BAZ2B-H3K14Ac peptide displacement; 4.4% of 360,000 active; Q9UIF8; also: potency is read from the fitted curve at half-maximal effect; % is scaled to controls: 0 for no effect and ±100 for the full control effect; nearly all actives have a fitted effect of over 60% in size
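AlphaScreen displacement of biotin-H3(5-23)K14Ac peptide (50 nM final) from BAZ2B (50 nM final) in PBS pH 7.4, 0.01% Tween-20; complex preformed 30 min RT, then compounds (top 110 uM) 30 min RT, beads 20 min dark.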
JMJD2A Tudor inh: inhibitors of human JMJD2A Tudor domain; O75164; AlphaScreen JMJD2A-Tudor / H3K4me3 peptide binding; Potency, µM (doses to about 114 µM), without a hit: at the top dose activity change, negative = inhibition, most hits filed as inhibitors; 4.4% of 390,000 active; also: potency is read from the fitted curve at half-maximal effect; % is scaled to controls: 0 for no effect and ±100 for the full control effect; nearly all actives have a fitted effect of over 50% in size
Target sequence (O75164 whole entry, looked up, the tested form may be a part): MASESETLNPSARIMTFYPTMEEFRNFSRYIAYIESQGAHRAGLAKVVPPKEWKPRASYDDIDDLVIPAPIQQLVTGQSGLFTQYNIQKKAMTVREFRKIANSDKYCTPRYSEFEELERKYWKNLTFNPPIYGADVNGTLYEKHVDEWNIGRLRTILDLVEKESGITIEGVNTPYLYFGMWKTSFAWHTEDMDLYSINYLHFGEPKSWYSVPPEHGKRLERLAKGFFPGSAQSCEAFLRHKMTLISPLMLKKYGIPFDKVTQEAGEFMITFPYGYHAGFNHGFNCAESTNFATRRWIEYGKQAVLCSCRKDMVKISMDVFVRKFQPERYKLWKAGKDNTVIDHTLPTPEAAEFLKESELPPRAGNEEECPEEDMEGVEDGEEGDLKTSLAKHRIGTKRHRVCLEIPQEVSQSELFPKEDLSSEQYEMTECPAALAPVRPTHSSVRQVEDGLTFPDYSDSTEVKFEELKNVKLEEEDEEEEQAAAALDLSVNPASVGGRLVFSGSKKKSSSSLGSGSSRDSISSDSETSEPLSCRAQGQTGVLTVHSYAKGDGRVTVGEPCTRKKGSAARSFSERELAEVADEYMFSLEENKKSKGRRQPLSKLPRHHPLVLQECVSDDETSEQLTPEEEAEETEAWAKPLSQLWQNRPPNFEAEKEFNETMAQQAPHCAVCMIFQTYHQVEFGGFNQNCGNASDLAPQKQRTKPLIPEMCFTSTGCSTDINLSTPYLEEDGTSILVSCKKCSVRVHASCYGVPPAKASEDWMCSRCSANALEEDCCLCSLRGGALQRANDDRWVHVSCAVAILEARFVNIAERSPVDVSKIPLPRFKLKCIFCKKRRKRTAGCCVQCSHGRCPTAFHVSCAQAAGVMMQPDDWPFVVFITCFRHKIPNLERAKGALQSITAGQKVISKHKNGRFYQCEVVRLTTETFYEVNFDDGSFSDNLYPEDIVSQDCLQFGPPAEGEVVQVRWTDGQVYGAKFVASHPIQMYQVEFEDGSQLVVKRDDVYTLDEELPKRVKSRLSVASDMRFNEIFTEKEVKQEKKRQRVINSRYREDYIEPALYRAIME
PLK1 PBD inh: PLK1 (human) polo-box domain binding inhibition; P53350; Plk1 PBD binding of FITC phosphopeptide, fluorescence polarization; Potency, µM, for the others: max response, negative = inhibition, usual class: inhibitors; 2.8% of 360,000 active; also: potency is read from the fitted curve at half-maximal effect; series mostly up to about 57 µM; % is scaled to controls: 0 for no effect and ±100 for the full control effect; nearly all actives have a fitted effect of over 65% in size
Active calls of the source: *; [ ] = remark or other dose. Unless noted, calls follow the shape of the dose curve; as a rule, active = well fitted curve in the direction sought with a large enough effect; inconclusive = small, poorly fitted or top-dose-only effect, or another doubt; inactive = no such curve, though single readings can be large; an effect the other way counts as inactive or inconclusive.

COc1ccc(-c2csc(NC(=O)c3ccccc3F)n2)cc1 was read as HP1b binding inh 24%, PI5P4Ka inh 14, G9a block 21%[0.501 µM], BAZ2B block 3%, JMJD2A Tudor inh -10% and PLK1 PBD inh 5%.
Screening OC(CNCCc1ccccc1)c1ccccc1 (centres undefined) returned HP1b binding inh 23%, G9a block 0%[12.7 µM], BAZ2B block 3%, JMJD2A Tudor inh -25% and PLK1 PBD inh -5%.
Screening NC(=O)NC(=O)COC(=O)c1ccc2noc(-c3ccccc3)c2c1 returned HP1b binding inh 31%, PI5P4Ka inh -7, G9a block -7%, BAZ2B block -1%, JMJD2A Tudor inh -5% and PLK1 PBD inh -2%.
`COc1ccc(CNC(=O)C(=O)NCC(c2cccnc2)N2CCN(c3ccccc3)CC2)cc1` (centres undefined) gave HP1b binding inh 28%, G9a block 1%[59 µM], BAZ2B block -23% and JMJD2A Tudor inh 2%.
`C=CCSC1=C(C#N)C(c2ccccc2)CC(=O)N1` (centres undefined) gave HP1b binding inh 25%, PI5P4Ka inh -12, G9a block 50µM*, BAZ2B block 6%, JMJD2A Tudor inh -24% and PLK1 PBD inh -13%.
For Cc1ccc(/C=C2/SC(=S)N(CCC(=O)N3CCN(C)CC3)C2=O)cc1 the results were HP1b binding inh 1%, PI5P4Ka inh 10, BAZ2B block -10%, JMJD2A Tudor inh -22% and PLK1 PBD inh -8%.
C=CCNC(=O)COC(=O)c1ccc(Sc2nncn2C)c([N+](=O)[O-])c1 was read as HP1b binding inh 65%, PI5P4Ka inh 5, G9a block -3%, BAZ2B block -4%, JMJD2A Tudor inh -12% and PLK1 PBD inh inconclusive.
For O=C(NCc1ccc(Cl)cc1)Nc1ccc(F)cc1 the results were HP1b binding inh 24%, PI5P4Ka inh 5, G9a block -3%, BAZ2B block 1%, JMJD2A Tudor inh -15% and PLK1 PBD inh -8%.
Cc1cc(C)n(-c2nc(NCC3CCCO3)c3c4c(sc3n2)COC(C)(C)C4)n1 (centres undefined) was read as HP1b binding inh 34%, PI5P4Ka inh 4, G9a block 1.8µM*, BAZ2B block 10%, JMJD2A Tudor inh -15% and PLK1 PBD inh -13%.
For CCCCN(C)C(=O)c1sc(=O)n(Cc2ccccc2C#N)c1C the results were PI5P4Ka inh 0 and PLK1 PBD inh -1%.
For COc1ccc(Br)cc1CN1CCN(c2ncccn2)CC1 the results were HP1b binding inh inconclusive, PI5P4Ka inh 4, JMJD2A Tudor inh 22µM* and PLK1 PBD inh 3%.
`C[C@@H](NC(=O)[C@@H]1Cc2ccccc2CN1C(=O)OC(C)(C)C)C(=O)NC1CCCC1` gave HP1b binding inh 3%, PI5P4Ka inh 3, G9a block 14%, BAZ2B block -16%, JMJD2A Tudor inh -27% and PLK1 PBD inh 30µM*.
Cc1ccc(C)c(N2CCN(CCCNC(=O)c3cnn(-c4ccccc4Cl)c3C3CCN(C(=O)OC(C)(C)C)CC3)CC2)c1 was read as HP1b binding inh 7%, G9a block inconclusive, BAZ2B block -30%[57.1 µM] and JMJD2A Tudor inh inconclusive.
`Cc1c(C(=O)OC(C)C)sc(NC(=O)C2c3ccccc3Oc3ccccc32)c1C(=O)OC(C)C` gave HP1b binding inh 10%, G9a block -23%[59 µM], BAZ2B block -9% and JMJD2A Tudor inh -12%.
`Fc1ccccc1CNCCC(Cc1ccccc1)c1ccc2c(c1)OCO2` (centres undefined) gave HP1b binding inh -4%, PI5P4Ka inh 2, G9a block inconclusive, BAZ2B block -31%, JMJD2A Tudor inh -24% and PLK1 PBD inh 0%.
Screening O=C1/C(=C\c2cc(Cl)c(O)c(Cl)c2)SC(=S)N1Cc1ccccc1 returned HP1b binding inh inconclusive, PI5P4Ka inh -102*, G9a block 14µM*, BAZ2B block 50µM*, JMJD2A Tudor inh 50µM* and PLK1 PBD inh -1%.
`Cc1ccc(-c2ccc(/C=N/NC(=S)Nc3ccccc3)o2)cc1[N+](=O)[O-]` gave HP1b binding inh -28%, G9a block -23%, BAZ2B block inconclusive, JMJD2A Tudor inh inconclusive and PLK1 PBD inh -8%.
For CCOc1ccc(CC(=O)C2=C(N3CCOCC3)CC(C)(C)CC2=O)cc1OCC the results were HP1b binding inh 28%, PI5P4Ka inh 1, G9a block 25µM*, BAZ2B block -24%, JMJD2A Tudor inh -19% and PLK1 PBD inh -18%.
Screening COCCN1C2=C(C(=O)CC(C)(C)C2)C(c2ccc(OC)c(OC)c2)C2=C1CC(C)(C)CC2=O returned HP1b binding inh 24%, PI5P4Ka inh 2, G9a block 40%, BAZ2B block 1%, JMJD2A Tudor inh 3% and PLK1 PBD inh -9%.
Screening CN(C)Cc1cccc(-c2ccccc2)c1O returned HP1b binding inh -15%, PI5P4Ka inh -3, JMJD2A Tudor inh -1% and PLK1 PBD inh -11%.
`CCCCOc1ccc(CNC(=O)Cc2ccc(NC(=O)N3CCCCc4ccccc43)cc2)cc1` gave HP1b binding inh 10%, G9a block -5%[59 µM], BAZ2B block -19% and JMJD2A Tudor inh 79µM*.
Screening CC(=O)CSc1nnc(CN2C(=O)CSc3ccc(C(F)(F)F)cc32)n1C returned HP1b binding inh 37%, PI5P4Ka inh -19, G9a block 45µM*, BAZ2B block -1%, JMJD2A Tudor inh -13% and PLK1 PBD inh -16%.
`C[C@H](OC(=O)N1CCN(C(c2ccccc2)c2ccccc2)CC1)[C@@H]1O[C@@]2(C)CCC[C@H]1O2` gave HP1b binding inh 24%, PI5P4Ka inh -1, G9a block -9%[2.33 µM], BAZ2B block 1%, JMJD2A Tudor inh -20% and PLK1 PBD inh -6%.
Screening COc1cc2ncnc(NCc3ccccc3F)c2cc1OC returned HP1b binding inh 22%, PI5P4Ka inh 3, G9a block inconclusive, BAZ2B block -4%, JMJD2A Tudor inh -19% and PLK1 PBD inh 9%.
CN1C(=O)NC(c2ccccc2[N+](=O)[O-])C2=C1CCCC2=O (centres undefined) was read as HP1b binding inh 17%, PI5P4Ka inh 3, G9a block 45µM*, BAZ2B block -22%, JMJD2A Tudor inh -3% and PLK1 PBD inh -26%.
Cc1nc2ccn(Cc3ccccc3)c(=O)c2cc1C(=O)Nc1ccc(F)cc1Cl was read as HP1b binding inh 50%, G9a block 3%[59 µM], BAZ2B block -2% and JMJD2A Tudor inh 4%.
Screening CC(=O)Nc1ccc(S(=O)(=O)Nc2cc(Cl)ccc2N2CCOCC2)cc1 returned HP1b binding inh 8%, PI5P4Ka inh 2, JMJD2A Tudor inh -25% and PLK1 PBD inh -2%.
`Cc1ccc(C(=O)N(C)c2nnc(-c3ccncc3)s2)cc1` gave HP1b binding inh 8%, PI5P4Ka inh 2, BAZ2B block -34%, JMJD2A Tudor inh 79µM* and PLK1 PBD inh -8%.
